High-throughput results (PubChem)
A selection: hits, their analogues and other compounds. The true share with any hit is near 2.4%.
PLCg1 inh – inhibitors of human phospholipase C gamma1; purified PLC-gamma1, fluorogenic substrate, fluorescence; AID 720700; inhibition, % at 12.2 µM; P19174; hit rate 0.84% among 370,000; in the data active means inhibition above about 9.5%
Target sequence (P19174 whole entry, looked up): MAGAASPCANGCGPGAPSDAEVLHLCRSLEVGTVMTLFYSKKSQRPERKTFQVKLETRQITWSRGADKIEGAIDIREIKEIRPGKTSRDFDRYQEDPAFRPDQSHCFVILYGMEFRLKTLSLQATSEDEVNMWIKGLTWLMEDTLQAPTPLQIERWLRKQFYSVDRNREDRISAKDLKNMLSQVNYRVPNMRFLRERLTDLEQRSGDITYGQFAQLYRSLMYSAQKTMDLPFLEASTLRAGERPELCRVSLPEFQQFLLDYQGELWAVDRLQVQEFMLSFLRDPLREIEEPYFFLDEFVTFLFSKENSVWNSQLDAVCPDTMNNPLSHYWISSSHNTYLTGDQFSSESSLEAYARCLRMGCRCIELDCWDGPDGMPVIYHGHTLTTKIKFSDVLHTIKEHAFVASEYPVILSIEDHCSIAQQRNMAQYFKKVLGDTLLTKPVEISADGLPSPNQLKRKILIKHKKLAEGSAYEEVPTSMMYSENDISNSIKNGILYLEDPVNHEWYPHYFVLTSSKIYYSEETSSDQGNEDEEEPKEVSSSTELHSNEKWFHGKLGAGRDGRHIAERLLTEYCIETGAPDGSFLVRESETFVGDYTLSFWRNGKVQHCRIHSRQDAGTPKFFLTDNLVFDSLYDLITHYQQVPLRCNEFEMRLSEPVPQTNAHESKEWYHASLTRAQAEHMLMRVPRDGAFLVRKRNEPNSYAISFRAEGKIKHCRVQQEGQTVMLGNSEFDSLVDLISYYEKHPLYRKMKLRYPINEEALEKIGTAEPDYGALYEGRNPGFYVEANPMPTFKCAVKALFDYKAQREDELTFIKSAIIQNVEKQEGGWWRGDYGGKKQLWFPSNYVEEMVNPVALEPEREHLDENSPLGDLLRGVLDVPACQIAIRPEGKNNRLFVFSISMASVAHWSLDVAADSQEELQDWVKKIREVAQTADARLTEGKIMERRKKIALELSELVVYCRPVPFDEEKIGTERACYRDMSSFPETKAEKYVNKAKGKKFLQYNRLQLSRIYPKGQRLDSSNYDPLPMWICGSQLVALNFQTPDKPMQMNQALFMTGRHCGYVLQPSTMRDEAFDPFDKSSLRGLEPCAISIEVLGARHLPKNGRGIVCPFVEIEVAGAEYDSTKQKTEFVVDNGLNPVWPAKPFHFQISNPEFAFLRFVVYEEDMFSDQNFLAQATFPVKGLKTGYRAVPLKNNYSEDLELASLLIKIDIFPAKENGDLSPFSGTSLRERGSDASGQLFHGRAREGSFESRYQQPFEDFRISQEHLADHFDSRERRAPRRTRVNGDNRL
UHRF1 MBD2 ctr – blocks human UHRF1 binding to methylated DNA. UHRF1 binding to methylated oligo, TR-FRET. Q96T88. hit rate 0.75% among 370,000. inhibition, % at 4.4 µM;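 further: UHRF1 SRA domain binding a hemimethylated CpG hairpin DNA probe; 0% = median of test compound wells and 100% = reference inhibitor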
PLCb3 inh – PLC-beta3 (human) inhibition, primary screen; Q01970; Purified PLC-beta3, fluorogenic substrate, fluorescence; inhibition, % at 12.2 µM; hit rate 0.18% among 370,000; in the data active means inhibition above about 11%;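 further: 0% = median of compound wells on plate and 100% = full blocker control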
MBD2 inh – blocks human MBD2 binding to methylated DNA | TR-FRET, MBD2 binding to methylated oligonucleotide | hit rate 0.31% among 370,000 | inhibition, % at 4.4 µM | Q9UBB5; in the data active means inhibition above about 13%
LEDGF integ inh – blocks HIV-1 LEDGF/p75-dependent DNA integration; TR-FRET IN-LEDGF/p75 DNA integration, Eu/Cy5; inhibition, % at 3.7 µM; hit rate 0.64% among 370,000; AID 743269;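 active means inhibition above the screen-wide mean plus 3 SD, cut at about 13% in these data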;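 further: signal is the Cy5 over europium emission ratio at 671 and 618 nm; 0% = plate median of compound wells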
UHRF1 ctr MBD2 – UHRF1 methyl-oligo binding inhibition as MBD2 counter-screen | shares compounds with MBD2 inh | UHRF1 binding to methylated oligonucleotide, TR-FRET | inhibition, % at 4.4 µM | hit rate 25% among 1,000;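 further: UHRF1 SRA domain binding a labeled hemimethylated CpG hairpin DNA; 0% = vehicle only and 100% = reference inhibitor with vehicle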
MBD2 DBD conf – confirmation of human MBD2-DBD methylated oligonucleotide binding inhibitors; shares compounds with MBD2 inh; inhibition, % at 4.4 µM; TR-FRET MBD2-DBD binding to methylated oligonucleotide; hit rate 26% among 1,000; AID 720531; in the data active means inhibition above about 14%
* = called active by the depositor; i = inactive; · = no result shown. Unless noted, no stated cut-off is given here; in the data, active means inhibition above about 21%; inactive means the rest.

SMILES | PLCg1 inh | UHRF1 MBD2 ctr | PLCb3 inh | MBD2 inh | LEDGF integ inh | UHRF1 ctr MBD2 | MBD2 DBD conf
O=C(Nc1ccc(F)c(C(F)(F)F)c1)Nc1nnc(-c2ccncc2)s1 | -1 | 6 | -11 | 15* | -6 | 6 | 10
Nc1c2ccccc2nc2ccccc12 | -291 | 15 | -305 | 26* | 3 | 31* | 37*
COc1ccc(CNC(=O)c2cccc3c2C(=O)N(CC2CCCO2)C3)cc1 (stereo not drawn) | 7 | 3 | 6 | 32* | 8 | 6 | 3
C=C(C)C(=O)Nc1cccc(C2=NOC3(C2)C[C@H](C(N)=O)N(C(=O)COc2ccc(Cl)cc2)C3)c1 (stereo partly drawn) | 0 | 69* | -1 | 51* | 16* | 88* | 69*
CCOC(=O)[C@@]12CN(C(=O)OC(C)(C)C)CC=C1N(Cc1ccc(OC)cc1)C(=O)[C@H]2CC(=O)N1CCSCC1 | 0 | 0 | 1 | -2 | 0 | · | ·
Cc1csc(SCC(=O)Nc2cccc(S(=O)(=O)N3CCOCC3)c2)n1 | -1 | 0 | -3 | 0 | 1 | · | ·
COC(=O)[C@]12C[C@H](CC(=O)N3CCCCC3)C(=O)N(Cc3cccc4ccccc34)C1=C[C@H](C1CCCC1)O[C@@H]2C | 2 | -3 | 2 | 2 | 0 | · | ·
c1ccc(Oc2ncnc3ccccc23)cc1 | 3 | 0 | -1 | 21* | -6 | 2 | 2
COc1ccc(CN2CCN(Cc3ccc(C)cc3)CC2)c(OC)c1 | 1 | 1 | -1 | 32* | -1 | 4 | 3
CC(=O)N1CCc2c1cccc2S(=O)(=O)NC(CC(C)C)C(=O)Nc1ccccc1C (stereo not drawn) | 1 | 2 | 2 | -2 | 3 | · | ·
Cc1ccc(C(=O)N(C)[C@H]2C[C@H]3c4[nH]c5c(-c6ccc7c(c6)OCO7)cccc5c4CCN3C[C@H]2[C@H](C)O)cc1 | -5 | 4 | -2 | 2 | 4 | · | ·
COc1ccc(CCNC(=O)c2[nH]c(C)c(C(C)=O)c2C)cc1OC | 0 | -1 | 3 | 1 | 0 | · | ·
Cc1ccc(CN2C(=O)C3CCCN3c3ncccc32)cc1 (stereo not drawn) | -68 | -2 | -97 | 52* | -2 | 5 | 3
CC(=O)N1c2cc(S(=O)(=O)N3CCN(c4ccccc4F)CC3)c(Br)cc2CC1C (stereo not drawn) | 3 | -2 | 0 | -4 | 4 | · | ·
Cc1cc(NC(=NC2CC2)c2ccccc2F)n(-c2ccccc2)n1 | -1 | 21* | 4 | 15* | -3 | 9 | 3
COc1ccc2oc3cc(C)[n+]([O-])c(-c4ccc(Cl)cc4)c3c2c1 | -35 | 19 | -43 | 13* | 1 | 1 | 2
COc1ccc2nc(NC(=O)C3CCN(S(=O)(=O)c4cnc[nH]4)CC3)sc2c1 | -1 | -1 | -3 | 4 | 0 | · | ·
C=C(C)C(=O)Nc1cccc(C2=NOC3(C2)C[C@@H](C(N)=O)N(C(=O)/C=C/CC)C3)c1 (stereo partly drawn) | 3 | 67* | 2 | 39* | 9 | 69* | 43*
COc1ccc(CCNC(=O)c2nn(C)cc2Cl)cc1 | 0 | 1 | 1 | 1 | 1 | · | ·
Cc1ccc(C(=O)Nc2nc(-c3ccco3)c(-c3ccco3)s2)o1 | -16 | 88* | -27 | 40* | 85* | 12 | 8
CC(=O)Nc1ccc(S(=O)(=O)CC(=O)CS(=O)(=O)c2ccc(NC(C)=O)cc2)cc1 | -10 | 1 | -18 | 14* | -2 | 5 | -1
CCN(CC)C(=O)c1oc(=O)c2ccccc2c1-c1ccc(C)cc1 | 6 | -2 | 6 | -3 | 6 | · | ·
Cn1c(-c2ccccc2)cc(=O)n1-c1ccccc1 | 0 | -1 | 0 | 62* | -1 | 6 | 4
